# Screens (PubChem)
# AmpC inh detg = qHTS Inhibitors of AmpC Beta-Lactamase (assay with detergent) | AID 485294, 2010 | AmpC hydrolysis of nitrocefin, absorbance 480 nm, 0.01% Triton | 370,000 tested, 0.041% active | Potency, µM (highest dose often 114 µM), inactives show at the highest dose activity change, negative = inhibition, most hits filed as inhibitors;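 further: potency means the concentration at half of the fitted maximal effect; 0% = no-compound wells and -100% = no-enzyme wells; nearly all actives have a fitted effect of over 25% in size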
# Target sequence (P00811 whole entry, looked up): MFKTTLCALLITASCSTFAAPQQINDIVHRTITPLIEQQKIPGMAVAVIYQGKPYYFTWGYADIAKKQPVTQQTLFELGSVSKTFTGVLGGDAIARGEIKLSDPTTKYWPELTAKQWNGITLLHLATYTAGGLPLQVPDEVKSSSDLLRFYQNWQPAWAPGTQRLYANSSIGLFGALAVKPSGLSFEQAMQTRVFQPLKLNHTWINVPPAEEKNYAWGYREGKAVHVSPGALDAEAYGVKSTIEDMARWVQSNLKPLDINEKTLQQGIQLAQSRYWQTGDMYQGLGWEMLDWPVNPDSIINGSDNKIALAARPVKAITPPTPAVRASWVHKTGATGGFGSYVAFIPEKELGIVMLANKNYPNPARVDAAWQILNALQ
#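 20 mM phosphate pH 7.0 + 0.01% (detergent screen) or 0.0001% Triton X-100; 5.3 nM AmpC reagent; cpd preinc 15 min RT; nitrocefin (800 uM stock) to start; A480 q20 s × 4 min; Activity was normalised to no-enzyme and no-compound control wells.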
# AMA1 RON2 block = qHTS for Inhibitors of AMA1-RON; Towards Development of Antimalarial Drug Lead: Primary Screen; 360,000 tested, 0.2% active; AlphaScreen AMA1-biotinylated RON2 peptide binding; Plasmodium falciparum AMA1 (3D7) - RON2 peptide interaction; Potency, µM (titrated, usually from 58.2 µM), for inactives: at the top dose activity change, negative = inhibition, usual class: inhibitors; AID 720542, 2013;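 further: potency means the concentration at half of the fitted maximal effect; 0% = vehicle wells and -100% = peptide control; nearly all actives have a fitted effect of over 45% in size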
#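 AMA1 (3D7) with his tag at 25 nM final met compounds first, then biotinylated RON2 peptide at 25 nM; detection used donor plus acceptor beads, 10 µg/mL apiece, read by AlphaScreen after 30 min at room temperature.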
# SARS PLP yeast = qHTS of Yeast-based Assay for SARS-CoV PLP | S. cerevisiae expressing SARS-CoV PLpro, growth rescue | Potency, µM (doses to about 32.9 µM), for the others: at the highest dose activity, positive = growth rescue, usual class: activators | 330,000 tested, 0.19% active | AID 485353, 2010; calls by dose curve; further: potency means the concentration at half of the fitted maximal effect; 0% is about no effect; nearly all actives have a fitted effect of over 55% in size
# CHX counter = Cycloheximide Counterscreen for Small Molecule Inhibitors of Shiga Toxin. cell reporter, cycloheximide protein synthesis inhibition counterscreen. max response, %. 300,000 tested, 12% active. AID 2314, 2010; in the data active means max response mostly above about 13%, no sharp cut-off; inactive means mostly below about 14%; further: read at 38.3 µM for the half of the compounds with a filed dose; 0% is about no effect
# Shiga toxin inh = A qHTS for Small Molecule Inhibitors of Shiga Toxin. inhibition, % at 38.7 µM. 290,000 tested, 9.2% active. Vero cells, Shiga toxin protein synthesis inhibition reporter; in the data active means inhibition mostly above about 28%, no sharp cut-off; inactive means mostly below about 43%; further: 0% is about no effect
# AmpC no deterg = qHTS Inhibitors of AmpC Beta-Lactamase (assay without detergent); P00811; AmpC nitrocefin hydrolysis, absorbance 480 nm, 0.0001% Triton; Potency, µM (series often up to 57.1 µM), inactives show at the top dose activity change, negative = inhibition, actives largely listed as inhibitors; 330,000 tested, 0.52% active; AID 485341, 2010;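 further: potency means the concentration at half of the fitted maximal effect; plate controls were no compound for no effect and no enzyme for full effect; nearly all actives have a fitted effect of over 20% in size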
#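 20 mM phosphate pH 7.0 + 0.01% (detergent screen) or 0.0001% Triton X-100; 5.3 nM AmpC reagent; cpd preinc 15 min RT; nitrocefin (800 uM stock) to start; A480 q20 s × 4 min; Activity was normalised to no-enzyme and no-compound control wells.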
# * marks the source's active call; other numbers are inactive results; ? = inconclusive; / = not tested or not shown; [ ] = another dose, or the depositor's remark. Shown is part of a subset that was picked to be rich in hits. Unless noted, the call rests on the fitted dose curve; in most records, active means well fitted curve in the direction sought with a large enough effect; inconclusive means small, poorly fitted or top-dose-only effect, or another doubt; inactive means no such curve, though single readings can be large; an effect the other way counts as inactive or inconclusive.
SMILES,AmpC inh detg,AMA1 RON2 block,SARS PLP yeast,CHX counter,Shiga toxin inh,AmpC no deterg
CC(C)CC1NC(=O)c2ccc(Cl)cc2-n2c1nc1cc(F)ccc1c2=O (centres undefined),/,/,-9%,/,/,-40%
S=C(N/N=C/c1ccc(Br)cc1)N1CCCCC1,-2%,32%,-5%,40*,64*,-40%
Cc1ccc(C(=O)c2ccccc2C(=O)OCC(=O)NCCc2ccc(Cl)cc2Cl)cc1,-12%,-2%,-10%,1,-15,15%
Cc1ccnc(NC(=O)c2ccc(Cl)c(NC(=O)CCc3ccccc3)c2)c1,-4%,/,0%,11,21,-20%
Nc1nnc(SCC(=O)c2ccc3ccccc3c2)s1,-13%,13%,-6%,85*,151*,-33%
O=C(Nc1ccc2c(c1)CCC2)c1ccc(Cl)nc1,9%,11%,-3%,59*,64*,-25%
COc1ccc(CNC(=O)COC(=O)c2ccc3ccccc3n2)cc1,/,-1%[11.6 µM],-2%,/,/,-8%
Cc1cc(N)n(-c2cc(C)c3ccccc3n2)n1,-9%,?,-2%,46*,79*,-28%[11.4 µM]
O=C(/C=C/c1ccco1)Nc1ccc(Cl)c(S(=O)(=O)N2CCOCC2)c1,5%,-5%,0%,20*,74*,-57%
O=c1n(Cc2ccccc2Cl)c2ccccc2c2nc(-c3ccccc3)nn12,9%,/,/,/,/,/
COc1ccc(Cl)cc1N1C(=O)C2CCCN2C1c1cccc(F)c1 (centres undefined),?,-1%,-6%,-4,-4,8%
C/C(=N\NC(=O)c1nnn(-c2nonc2N)c1CSc1ccc(Cl)cc1)c1cccnc1,1%,9%,2%,0,-10,23%
CCCCNC(=O)NNc1nc(Cl)cc(C)c1C#N,-6%,2%,-1%,-2,-3,-25%
CC(C)Sc1ncc(Cl)c(C(=O)Nc2c(C(=O)Nc3ccccc3)oc3ccccc23)n1,23%,/,/,/,/,/
COC(=O)c1cccc(CSC(=S)N2CCCC2)c1,-2%,10%,-3%,30*,36,-13%
Cc1cccc(C)c1OCc1cc(C(=O)N2CCC(c3ccccc3)CC2)no1,-10%,14%,-3%,41*,100*,-1%
O=C(Cn1ncc(Cl)c(Cl)c1=O)N1CCN(Cc2ccccc2)CC1,-11%,-9%,0%,-4,-20,1%[11.4 µM]
CCCc1cc(C(=O)Nc2ccn(Cc3ccc(C)cc3)n2)no1,-4%,9%,-4%,1,21,-30%
Cc1ccc(-c2nc3ccccc3[nH]2)cc1NC(=O)/C=C/c1ccco1,-12%,-5%,-15%,85*,177*,-27%
O=C(NC(Cc1ccccc1)C(=O)NCCc1ccccn1)c1cccs1 (centres undefined),-3%,9%,1%,-3,24,-1%
COc1ccc2c(c1)C(=O)c1ccccc1CO2,4%,-8%,-16%,53*,117*,-18%
COc1ccc(-c2nc3ncccn3c2Nc2ccc3c(c2)OCCO3)cc1,-2%,-4%,/,12,29,/
COC(=O)c1ccc(/C=N/NC(=O)c2cccc(F)c2)cc1,0%,-10%,-10%,61*,105*,-14%
COC(=O)n1ccc(C(=O)Nc2ccccc2F)n1,-7%,4%,-2%,27*,75,-10%
CCCC12CN(C(=O)c3ccco3)CC(CCC)(CN(C(=O)c3ccco3)C1)C2=O,-13%,10%,0%,-1,-11,52%
C=CC[n+]1c(C)csc1Nc1ccc(C)cc1,3%,?,3%,24*,37,-4%
COC(=O)c1ccc(NC(=S)NCC2CC2)cc1,4%,-4%,-1%,63*,97*,-26%
O=C(CSc1ccccc1)NCCc1ccc(F)cc1,1%,-5%,5%,29*,/,2%
